Most compounds without a hit are left out; they make up all but 2.5% or so of the library.
GRK2 inh: blocks RNA aptamer binding to human GRK2; P25098; bead flow cytometry, FAM-aptamer displacement from GRK2; inhibition of aptamer binding, % at 10 µM; 330,000 compounds, 0.59% hits;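 active = inhibition of aptamer binding above 40%, roughly 3 SD of noise, on plates passing a quality check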;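 also: median bead fluorescence of bound FAM aptamer so fluorescent compounds give negative values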
Target sequence (P25098 whole entry, looked up): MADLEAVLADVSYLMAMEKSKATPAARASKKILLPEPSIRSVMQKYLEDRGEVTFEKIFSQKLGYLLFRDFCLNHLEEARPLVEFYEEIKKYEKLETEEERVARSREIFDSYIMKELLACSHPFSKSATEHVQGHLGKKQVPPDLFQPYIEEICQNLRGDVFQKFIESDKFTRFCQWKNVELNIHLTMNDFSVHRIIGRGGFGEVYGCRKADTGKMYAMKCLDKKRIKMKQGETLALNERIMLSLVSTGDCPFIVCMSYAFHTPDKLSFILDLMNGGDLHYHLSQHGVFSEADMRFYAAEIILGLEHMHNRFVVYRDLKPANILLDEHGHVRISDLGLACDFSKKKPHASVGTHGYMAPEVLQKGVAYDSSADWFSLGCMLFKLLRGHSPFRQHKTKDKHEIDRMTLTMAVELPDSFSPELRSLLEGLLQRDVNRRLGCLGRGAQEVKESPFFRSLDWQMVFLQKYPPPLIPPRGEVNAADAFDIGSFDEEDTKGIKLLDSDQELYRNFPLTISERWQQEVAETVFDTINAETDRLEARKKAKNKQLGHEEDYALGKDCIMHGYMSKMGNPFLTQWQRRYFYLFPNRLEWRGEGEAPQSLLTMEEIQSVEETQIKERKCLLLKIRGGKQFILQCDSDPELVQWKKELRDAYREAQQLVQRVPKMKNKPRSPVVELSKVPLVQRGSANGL
MEKK3 PB1 HTS: modulators (inhibitors or enhancers) of MEK5 binding to human MEKK3 PB1 domain | binding response (% of control), % at 10 µM | 290,000 compounds, 1.4% hits | AID 1529 | Q99759 | bead-based flow cytometry, Alexa488-MEK5 binding to MEKK3; actives lie on both sides; 0 = blocked by unlabeled MEK5, 100 = vehicle;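 active = binding response more than 3 SD above or below the average of its plate-row segment, actives on both sides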;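 also: Alexa488 bead fluorescence after subtracting the streptavidin-only scavenger bead signal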
MEKK2wt PB1 HTS: raises or lowers MEK5 binding to wildtype human MEKK2 PB1 domain; Q9Y2U5; bead flow cytometry, Alexa488-MEK5 binding to MEKK2 WT; actives lie on both sides; binding response (% of control), % at 10 µM; 290,000 compounds, 1.1% hits; in the data active = binding response below about 67% or above about 130%
MEKK2 mut-MEK5: signal of MEK5 binding to mutant human MEKK2 PB1 domain; bead flow cytometry, Alexa488-MEK5 binding to MEKK2 mutant; percent response, % at 10 µM; 290,000 compounds, 0.35% hits; AID 1530; in the data active = percent response above about 24%, passing the limit was not always enough
GRK2 CP1: confirmation of human GRK2 inhibitors displacing RNA aptamer | shares compounds with GRK2 inh | bead-bound GRK2, FAM-aptamer displacement, flow cytometry | aptamer displacement, % at 10 µM | 2,000 compounds, 4% hits;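 active = aptamer displacement above 40%, near three times the noise of non-fluorescent compounds, on plates passing quality checks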;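 also: negative values mostly reflect intrinsic compound fluorescence rather than true enhancement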
Aptamer quench 1: fluorescent aptamer quenching in GRK2 counter-screen dose response; shares compounds with GRK2 inh; Fluorescent RNA aptamer beads, flow cytometry; active compounds read high; fluorescence change (kMESF span), kMESF (test concentration not listed); 110 tested, under 10 active; AID 504521;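 active = compounds whose bead fluorescence drops by more than 37 kMESF across the dose range, marking them as dye quenchers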
Aptamer quench SP: aptamer fluorescence quenching in GRK2 counter-screen | Carboxyfluorescein RNA aptamer on beads, flow cytometry quenching; active compounds read low | AID 504580 | shares compounds with GRK2 inh | fluorescence response (% of DMSO), % at 10 µM | 2,000 tested, under 10 active;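 active = compounds that quench the bead-bound fluorescent RNA probe, cutting fluorescence to under half of the solvent control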;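 also: counterscreen run without GRK2 so only probe quenching by compound is measured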
GRK2 confirm 2: confirmation of human GRK2 inhibitors binding RNA aptamer site. shares compounds with GRK2 inh. bead-bound GRK2, FAM-aptamer displacement, flow cytometry. inhibition of aptamer binding, % at 10 µM. 360 tested, under 10 active. AID 504782;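 active = inhibition of aptamer binding above 40%, about triple the noise seen with nonglowing compounds, on plates passing quality control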;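 also: negative values mostly come from compounds that fluoresce themselves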
FAM quench SP: counter-screen for GRK2 binding hits: quenchers of fluorescent RNA aptamer; shares compounds with GRK2 inh; carboxyfluorescein RNA aptamer beads, flow cytometry quenching; active compounds read low; fluorescence response vs DMSO, % at 10 µM; 360 tested, under 10 active;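 active = response vs DMSO under 50%, meaning signal dropped by over half, treated as fluorescence quencher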;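 also: labelled aptamer on streptavidin beads without GRK2 as a quench counter-screen; 100% = bead fluorescence of DMSO wells and lower means quenching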
FAM quench PS1: counter-screen for GRK2 aptamer binding inhibitors: aptamer fluorescence quenching | 35 tested, under 10 active | shares compounds with GRK2 inh | fluorescence ratio to DMSO, % at 11.1 µM | Bead-bound FAM RNA aptamer fluorescence quenching, flow cytometry; active compounds read low;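 active = compounds that dim the fluorescent label, raw bead signal shifting by over 33 units between lowest and highest dose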
* = called active by the depositor; x = no result given.

SMILES | GRK2 inh | MEKK3 PB1 HTS | MEKK2wt PB1 HTS | MEKK2 mut-MEK5 | GRK2 CP1 | Aptamer quench SP | others
O=C(OCc1nnc(-c2ccc(Cl)cc2)o1)c1ccncc1 | 0 | 97 | 90 | -2 | x | x
CCC1Sc2ccccc2N(CC(=O)NCCC(C)C)C1=O (stereo not given) | 34 | 100 | 101 | 4 | -2 | 104
CCCC(C)c1nnc(NC(=O)CCS(=O)(=O)c2ccccc2)s1 (stereo not given) | 17 | 101 | 101 | -3 | 13 | 98
Cc1cccc(C(=O)N2CCN(c3ccc(C(F)(F)F)cn3)CC2)c1C | 1 | 103 | 101 | 4 | -13 | 100
Cc1[nH][nH]c(=O)c1C(c1ccc(-c2cccc(C(=O)O)c2)o1)c1c(C)[nH][nH]c1=O | 42* | 103 | 93 | -6 | x | x | GRK2 confirm 2=10;FAM quench SP=98
CC(CS(=O)(=O)c1ccc2c(c1)NC(=O)CS2)C(=O)NCc1ccccc1Cl (stereo not given) | 99* | 91 | 93 | -7 | 78* | 95 | Aptamer quench 1=-3.2;FAM quench PS1=97
Cc1c(Br)c([N+](=O)[O-])nn1CC(=O)NC1CCCCCC1 | 2 | 98 | 93 | 0 | x | x
C#CCOCCOCCOCCNc1nc(N2CCOCC2)nc(N2CCN(C(=O)[C@H](CO)n3cc([C@@H](N)C(C)C)nn3)CC2)n1 | 74* | x | x | x | x | x | GRK2 confirm 2=-19;FAM quench SP=100
O=C(CCCN1C(=O)/C(=C\c2ccco2)SC1=S)Nc1ccc(O)cc1C(=O)O | 45* | 96 | 95 | 2 | -18 | 93
O=C1/C(=C\c2ccco2)SC(=S)N1c1ccc(O)cc1 | 10 | 96 | 91 | -4 | x | x
Cc1c(NC(=O)Nc2ccc(Cl)c(Cl)c2)sc(=S)n1C | 2 | 103 | 120 | 6 | x | x
CC(=O)c1cccc(Nc2ccc(-c3ccccc3F)nn2)c1 | 1 | 83 | 92 | -1 | 0 | 102
Cc1nc(NC(=O)c2ccccc2)sc1Cc1ccc2c(c1)OCO2 | 0 | 102 | 111 | 5 | x | x
O=C(O)c1cccc(-c2ccc(/C=c3/sc4nc5ccccc5n4c3=O)o2)c1 | 50* | 102 | 92 | -2 | 12 | 97
O=C(COc1ccccc1)Nc1cccc(-c2ccc(N3CCOCC3)nn2)c1 | 0 | x | x | x | 1 | 94
CCOCc1cnc(C)nc1NCC(=O)c1c(C)[nH]c2ccccc12 | 56* | 101 | 105 | 8 | -1 | 100
CSc1c(CC(=O)Nc2ccccc2C(F)(F)F)n(Cc2ccccc2)c2ccccc12 | 100* | 94 | 88 | 3 | x | x | GRK2 confirm 2=-3;FAM quench SP=101
Cn1ncc(Cl)c(Oc2ccccc2)c1=O | 0 | 103 | 103 | 3 | x | x
CCn1cc(C(=O)O)c(=O)c2cc(F)c(N3CCN(C(=S)NC(=O)c4ccc(OC)cc4)CC3)cc21 | 0 | 104 | 105 | 4 | x | x
CCN(CC)C(=O)Cn1cc(S(=O)(=O)CC(=O)Nc2cc(OC)ccc2OC)c2ccccc21 | 71* | 101 | 104 | 3 | x | x | GRK2 confirm 2=-24;FAM quench SP=99
Cc1ccc(SCC(=O)NCCC2=CCCCC2)cc1 | 45* | 99 | 94 | -1 | -1 | 96
C[C@@H]1NC(=O)OC1c1ccco1 (stereo not given in full) | 76* | x | x | x | 5 | 99
COc1ccc(N2C(=O)N[C@@H](Cc3ccccc3)C2=O)cc1OC | 1 | 104 | 103 | 2 | x | x
CN(c1ncc(C(F)(F)F)cc1Cl)N1C(=O)c2cccc([N+](=O)[O-])c2C1=O | 57* | 98 | 97 | -4 | 0 | 102
COc1ccc(-c2sc3cc(OC)c(OC)cc3c2C#CC2(O)CCCCC2)cc1 | 83* | x | x | x | -3 | 96
SMILES | GRK2 inh | MEKK3 PB1 HTS | MEKK2wt PB1 HTS | MEKK2 mut-MEK5 | GRK2 CP1 | Aptamer quench SP | others
CC(Oc1cccnc1[N+](=O)[O-])C(=O)N1CCc2ccccc21 (stereo not given) | 33 | x | x | x | 2 | 104
Cc1nn(C)cc1CNC(=O)c1cccc(F)c1 | 0 | 107 | 103 | 0 | x | x
O=C(CCCOc1ccc(Cl)cc1Cl)N/N=C/c1ccccc1 | 2 | 125 | 105 | -1 | x | x
O=C(COc1cccnc1[N+](=O)[O-])NC1CCS(=O)(=O)C1 (stereo not given) | 70* | 97 | 100 | -1 | x | x | GRK2 confirm 2=-43;FAM quench SP=101
CCOc1ccc(N(CC(=O)NCc2ccccc2OC)S(C)(=O)=O)cc1 | 53* | 100 | 99 | -4 | 0 | 98
CN(Cc1ccccc1)C(=O)CCS(=O)(=O)c1ccc2c(c1)NC(=O)CS2 | 5 | 107 | 103 | 6 | x | x | GRK2 confirm 2=5;FAM quench SP=100
Cc1nc([N+](=O)[O-])c(Br)n1CC(=O)c1ccccc1 | 1 | 101 | 105 | 5 | x | x
CC(C)C[C@H]1CN=C(Nc2ccccc2)N1CC1CCC(C)CC1 (stereo not given in full) | 0 | 105 | 110 | 8 | x | x
Cc1ccc(N2CC(C(=O)Nc3nc4ccc(S(C)(=O)=O)cc4s3)CC2=O)cc1 (stereo not given) | 1 | 99 | 101 | -3 | x | x
Cn1c(C(=O)N[C@@H](C(=O)O)c2ccccc2)cc2cc(F)ccc21 | 64* | 100 | 102 | 4 | 2 | 99
O=C(CCc1n[nH]c(=O)[nH]c1=O)N1CCCCC1 | 30 | 111 | 111 | 9 | 1 | 100
Cc1nc(-c2nc(CC(=O)NNC(=O)c3ccc(Cl)cc3)cs2)cs1 | 47* | 86 | 84 | -5 | 1 | 107
CCN(CC(=O)NCc1ccc(Cl)cc1)C(=O)C(C)Sc1ccccc1 (stereo not given) | 0 | 102 | 102 | 2 | x | x
CCCn1cc(SCC(=O)NC2CCCC2)c2ccccc21 | 1 | 101 | 103 | 3 | x | x
CCc1nn2c(=O)c(S(=O)(=O)Nc3ccc(C(C)C)cc3)c(C)nc2s1 | 4 | 104 | 106 | 7 | x | x
O=C(O)CC/C(=C\c1ccc(N2CCCC2)c([N+](=O)[O-])c1)c1nc2ccccc2s1 | 71* | 102 | 89 | -7 | -5 | 100
O=C1CCCC(O)=C1N=Nc1cccc(C(=O)O)c1 | 83* | 97 | 103 | 0 | 4 | 98
